Experimental findings from PubChem BioAssay (NCATS) are described below.

The structures appear in SMILES notation. Where “and” joins values, the source holds several entries; their conditions need not be identical. Equal values may be shown once. Records with an inconclusive call do not appear. Calls of active or inactive are those of the source. Unless noted, calls come from the whole dose curve; as a rule, active = well fitted curve in the direction sought with a large enough effect; inconclusive = small, poorly fitted or top-dose-only effect, or another doubt; inactive = no such curve, though single readings can be large; an effect the other way counts as inactive or inconclusive.

Test [1] has as its target Cytochrome P450 1A2 (Homo sapiens) (UniProt P05177). As to the kind of experiment: p450-cyp1a2 (AID 410; calls by dose curve). The method in brief:
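Read-out is luminescence from luciferin produced by CYP1A2 demethylation of Luciferin-ME (100uM, at Km). Detection reagent stopped the 60 min NADPH-dependent reaction; signals were normalized to 57 uM furafylline.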

The target of test [2] is Glucocorticoid receptor (Homo sapiens) (UniProt P04150). As to the kind of experiment: GR-GFP Redistribution (AID 450;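 active = compounds whose dose series gives a full or clear partial fitted curve of increased nuclear translocation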; note: potency is the fitted concentration of half-maximal effect). To be noted: U2OS GR-GFP nuclear translocation, laser cytometry, 2 h.
For test [3] the target is unchanged. As to the kind of experiment: GR-EFC Redistribution (AID 451; calls by dose curve; note: potency is the fitted concentration of half-maximal effect). To be noted: CHO-K1 GR-EFC translocation, beta-gal luminescence, 2 h. In a few lines:
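CHO-K1 cells stably expressing nuclear-localized β-gal enzyme acceptor and GR fused C-terminally to the enzyme donor fragment; ligand-driven nuclear translocation restores β-gal by complementation. Compounds titrated up to 46 uM final, 2 h at 37 °C; luminescence read.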

The target of test [4] is Cytochrome P450 2D6 (Homo sapiens) (UniProt P10635). As to the kind of experiment: qHTS Assay for Inhibitors and Substrates of Cytochrome P450 2D6 (AID 891). Note: nearly all actives have a fitted effect of over 60% in size. Note: potency is the fitted concentration of half-maximal effect. The method in brief: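 Luminescent read-out of luciferin formed by 5 nM human CYP2D6 demethylating 30 uM Luciferin-ME EGE (Km level) over 60 min at room temperature after NADPH regeneration addition. Data normalized to full inhibition by 1.43 uM quinidine.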

Test [5] has as its target DNA dC->dU-editing enzyme APOBEC-3G (Homo sapiens) (UniProt Q9HC16). As to the kind of experiment: qHTS for inhibitors of Vif-A3G interactions: Validation (AID 588379). Note: 0% is about no effect. In a few lines: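 Yellow fluorescence (Ex 488, Em 500-530) of Vif-coexpressing HeLa A3G-eYFP cells, scanned by Acumen cytometer, reports blocked A3G degradation. Cells plated at 700/well overnight at 37 deg C before compound addition, then a further overnight compound incubation at 37 deg C.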

Test [6] concerns Zika virus NS2B-NS3 protease. As to the kind of experiment: Primary screen GU AMC qHTS for Zika virus inhibitors (AID 1347154).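 Note: 0% = no-inhibitor control and -100% = no-enzyme control; nearly all actives have a fitted effect of over 70% in size.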 In a few lines:
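Unlinked Zika NS2B hydrophilic domain/NS3 protease domain noncovalent complex (25 nM final) in 10 mM Tris-HCl pH 8.0, 0.01% Tween 20, with AMC peptide substrate. Fluorescence (ex 340, em 450 nm) change over 15 min, room temperature; percent inhibition fitted to 4-parameter Hill equation.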

The nature of test [7]: Primary qHTS for small molecule stabilizers of the endoplasmic reticulum resident proteome: Secreted ER Calcium Modulated Protein (SERCaMP) assay (AID 1508630). Note: % is set by controls: 0 for no effect and ±100 for the full control effect. In a few lines:
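The SH-SY5Y reporter protocol was run at 3 concentrations up to 38.3 uM (primary) or 11 concentrations (follow-up): 16 h compound, 100 nM thapsigargin for 4 h, then extracellular luciferase luminescence.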

Test [8] can be described thus: AP1 Signaling Pathway (AID 357; active = well fitted curve in either direction with a large enough effect, not every such curve was filed as active;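 note: ME-180 reporter cells stimulated with EGF at its EC50 level; % is set by controls: 0 for no effect and ±100 for the full control effect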). The method in brief: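 Titration-series screen for positive or negative modulators of EC50 EGF-induced signaling in ME-180 cells carrying an AP-1-driven beta-lactamase reporter. After 5 hours at 37 degrees Celsius, CCF4 460nm/530nm emission ratio gave %Activity; AC50 values derived.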
A short description of test [9]: NFAT Signaling Pathway (AID 444; active = well fitted curve in either direction with a large enough effect, not every such curve was filed as active;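 note: carbachol stimulus at about its EC50 of 1 µM final; % is set by controls: 0 for no effect and ±100 for the full control effect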). To be noted: Jurkat NFAT-bla M1, carbachol, beta-lactamase ratio, 5 h. The method in brief:
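Jurkat cells carrying an NFAT-driven β-lactamase reporter and co-transfected muscarinic M1 receptor were treated with compound plus carbachol (1 uM final, an EC50 level) for 5 h at 37 °C. CCF4 loading followed for 1 h at RT; 460/530 nm ratio gave %activity.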

A short description of test [10]: Stat Signaling Pathway (AID 446; active = well fitted curve in either direction with a large enough effect, not every such curve was filed as active;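 note: ME-180 cervical cancer cells given 40 pM IL-6 alongside compound; SIE-controlled beta-lactamase reporter measured as 460/530 nm FRET emission ratio; % is set by controls: 0 for no effect and ±100 for the full control effect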). The method in brief:
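Normalization used AC90 stimulation (300 pM IL-6) and AC90 inhibition (125 nM pan-JAK inhibitor at 40 pM IL-6). The underlying signal is SIE-driven beta-lactamase in ME-180 cells after 5 h IL-6 exposure with compound.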

Test [11] addresses Mitogen-activated protein kinase 10 (Mus musculus) (UniProt Q61831). Briefly: JNK3 AlphaScreen Assay (AID 530; active = well fitted curve in either direction with a large enough effect, not every such curve was filed as active). In a few lines:
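Biotinylated GST-cJun(1-79) served as substrate for JNK3 in HepG2 lysates stimulated with IL-1beta and TNF-alpha. ATP was 10 uM final, pH 7.6. Ser73 phosphorylation was quantified by AlphaScreen (680 nm excitation).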

Test [12] concerns the target 3',5'-cyclic-AMP phosphodiesterase 4B (Homo sapiens) (UniProt Q07343). Briefly: qHTS Assay for Inhibitors of PDE-IV (AID 607; active = well fitted activation curve with a large enough effect in the main read-out, with a control signal flat, not every such curve was filed as active; note: % of control where 0% means no effect). The method in brief: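 HEK293 ACTOne cells with CNG channel (1000/well), endogenous PDE4; membrane potential dye, compounds up to 22.9 uM final. Fluorescence Ex 535/Em 590; RO 20-1724 (100 uM final) as reference.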
Test [13] is described as follows: qHTS Assay for Lipid Storage Modulators (AID 1519; calls by dose curve). To be noted: Drosophila S3 cells, BODIPY lipid droplet/cell ratio, laser cytometry, cells loaded with oleic acid. In a few lines:
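Cells seeded at 5,000 per well were treated with compounds over a concentration series and loaded with oleic acid (400 uM, as added). Lipid droplet fluorescence (488 nm excitation, 500-530 nm channel) was read by laser-scanning cytometry and normalized to 20 uM Triacsin C.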

Test [14] deals with Ubiquitin carboxyl-terminal hydrolase 1 (Homo sapiens) (UniProt O94782). Briefly: Inhibitors of USP1/UAF1: Pilot qHTS (AID 504865).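 Note: rhodamine fluorescence freed from ubiquitin-rhodamine substrate followed over time; top concentration of the series differs between compounds; % is set by controls: 0 for no effect and ±100 for the full control effect; nearly all actives have a fitted effect of over 35% in size.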 In a few lines: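 Deubiquitinase activity followed as kinetic rhodamine fluorescence release from 150 nM Ub-Rho. 1 nM USP1/UAF1 with compound, after 15 min room-temperature preincubation, in HEPES pH 7.8 buffer containing TCEP, EDTA, BSA and Tween-20.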

Test [15] has as its target Cytochrome P450 3A4 (Homo sapiens) (UniProt P08684). Briefly: qHTS Assay for Inhibitors and Substrates of Cytochrome P450 3A4 (AID 884). Note: % is set by controls: 0 for no effect and ±100 for the full control effect; nearly all actives have a fitted effect of over 50% in size. In a few lines:
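Luminescent readout of luciferin produced by CYP3A4 (20 nM) dealkylation of Luciferin-PPXE, 25 uM (its KM). NADPH-driven reaction ran 60 min at RT after 10 min compound preincubation; data scaled to 57 uM ketoconazole as 100% inhibition.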

Test [16] addresses Guanine nucleotide-binding protein G(i) subunit alpha-1 (Homo sapiens) (UniProt P63096). As to the kind of experiment: qHTS Assay for Inhibitors of RGS12 GoLoco Motif Activity (Green Fluorophore) (AID 879).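 Note: 0% = labeled peptide with Gαi1 and full inhibition = labeled peptide alone without protein; negative values mean loss of peptide binding seen as reduced polarization.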 The method in brief:
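A drop in FITC polarization marked displacement of the FITC-tagged RGS12 GoLoco peptide (10 nM) from Gαi1 (50 nM). Compounds were incubated 10 min at room temperature in Tris pH 7.5 buffer containing 150 mM NaCl, 0.1 mM GDP and 0.05% NP40; unlabeled peptide titration served as control.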

Test [17] has as its target Pyruvate kinase (Leishmania mexicana) (UniProt Q27686). As to the kind of experiment: qHTS Validation Assay for Inhibitors of Leishmania Mexicana Pyruvate Kinase (AID 945).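 Note: 0% = DMSO only neutral control wells.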 In a few lines:
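LmPYK E451W 0.2 nM; 0.5 mM PEP, 0.1 mM ADP, 7 mM MgCl2, 50 mM KCl, imidazole pH 7.2, 0.01% Tween 20, 0.05% BSA; 1 h RT; PKLight luminescence; DMSO-normalized.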

Test [18] addresses Alpha-galactosidase (Coffea arabica) (UniProt Q42656). As to the kind of experiment: Counterscreen for Glucocerebrosidase Inhibitors: qHTS Assay for Coffee Bean alpha-Galactosidase at pH 4.5 (AID 957).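 Note: plate controls were enzyme alone for no effect and no enzyme for full effect.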 In a few lines:
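Quantitative HTS of compounds (0.7 nM to 77 uM) against coffee bean alpha-galactosidase at pH 4.5, measuring 4-methylumbelliferone fluorescence released from 80 uM substrate.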

For test [19], the target named is Alpha-galactosidase A (Homo sapiens) (UniProt P06280). Briefly: Counterscreen for Glucocerebrosidase Inhibitors: qHTS Assay for Human alpha-Galactosidase at pH 4.5 (AID 992). Note: 0% is about no effect. The method in brief:
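Steps: enzyme (2 nM final), then compound across 0.7 nM to 77 uM, then 80 uM fluorogenic galactopyranoside substrate; incubate 20 min at room temperature; quench at pH 10; measure fluorescence at 365/440 nm.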

The target in test [20] is Cytochrome P450 3A4 (Homo sapiens) (UniProt P08684). As to the kind of experiment: qHTS Assay for Activators of Cytochrome P450 3A4 (AID 885). Note: nearly all actives have a fitted effect of over 65% in size. In a few lines: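 Human CYP3A4 dealkylates Luciferin-PPXE to luciferin, which luciferase detection converts to light. Substrate was at its KM (25uM), buffer 200mM KPO4, reaction 60 min at RT.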
Setting [21] is: measured here: cell count channel max response.
The mark [22] stands for this setting: measured here: lipid channel max response.

Chain of 3',5'-cyclic-AMP phosphodiesterase 4B (Homo sapiens) (Q07343 whole entry, looked up): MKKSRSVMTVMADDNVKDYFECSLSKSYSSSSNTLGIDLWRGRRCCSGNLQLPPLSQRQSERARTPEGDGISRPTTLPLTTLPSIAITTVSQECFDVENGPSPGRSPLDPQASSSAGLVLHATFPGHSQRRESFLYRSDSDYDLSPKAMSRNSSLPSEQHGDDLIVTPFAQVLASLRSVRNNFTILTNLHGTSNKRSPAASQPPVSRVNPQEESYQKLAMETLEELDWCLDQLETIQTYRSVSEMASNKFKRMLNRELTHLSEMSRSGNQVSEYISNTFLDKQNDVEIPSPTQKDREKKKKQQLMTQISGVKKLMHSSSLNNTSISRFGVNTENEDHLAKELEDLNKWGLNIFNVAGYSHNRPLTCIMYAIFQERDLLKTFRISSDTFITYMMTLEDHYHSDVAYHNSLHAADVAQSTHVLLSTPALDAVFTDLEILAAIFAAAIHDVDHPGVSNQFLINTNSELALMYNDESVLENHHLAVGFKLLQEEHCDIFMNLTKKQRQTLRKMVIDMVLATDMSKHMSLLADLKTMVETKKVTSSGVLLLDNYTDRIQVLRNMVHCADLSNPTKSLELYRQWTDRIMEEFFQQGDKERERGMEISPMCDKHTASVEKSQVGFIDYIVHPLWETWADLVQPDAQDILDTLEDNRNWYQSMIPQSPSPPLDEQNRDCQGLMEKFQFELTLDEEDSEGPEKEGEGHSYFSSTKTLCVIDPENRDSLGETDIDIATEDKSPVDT
Chain of Ubiquitin carboxyl-terminal hydrolase 1 (Homo sapiens) (O94782 whole entry, looked up): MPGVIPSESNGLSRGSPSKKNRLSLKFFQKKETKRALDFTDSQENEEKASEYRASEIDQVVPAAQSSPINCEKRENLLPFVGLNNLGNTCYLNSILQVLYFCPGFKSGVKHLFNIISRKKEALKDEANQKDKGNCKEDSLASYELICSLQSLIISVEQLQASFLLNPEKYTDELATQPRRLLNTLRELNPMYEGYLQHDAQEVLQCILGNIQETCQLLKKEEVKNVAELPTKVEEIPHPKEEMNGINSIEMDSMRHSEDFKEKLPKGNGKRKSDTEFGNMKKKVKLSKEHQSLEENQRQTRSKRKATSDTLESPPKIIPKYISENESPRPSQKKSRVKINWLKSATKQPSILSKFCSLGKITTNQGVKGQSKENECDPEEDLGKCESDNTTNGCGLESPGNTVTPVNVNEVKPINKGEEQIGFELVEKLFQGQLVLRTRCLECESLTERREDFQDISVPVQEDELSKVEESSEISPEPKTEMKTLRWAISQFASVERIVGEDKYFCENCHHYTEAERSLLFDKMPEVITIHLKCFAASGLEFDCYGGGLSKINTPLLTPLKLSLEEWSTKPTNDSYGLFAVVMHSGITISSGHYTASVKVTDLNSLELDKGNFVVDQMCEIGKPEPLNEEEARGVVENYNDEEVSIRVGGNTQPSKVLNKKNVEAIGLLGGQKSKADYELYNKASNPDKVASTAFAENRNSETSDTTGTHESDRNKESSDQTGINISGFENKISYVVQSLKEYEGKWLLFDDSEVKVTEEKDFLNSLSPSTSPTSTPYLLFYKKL
Chain of Glucocorticoid receptor (Homo sapiens) (P04150 whole entry, looked up): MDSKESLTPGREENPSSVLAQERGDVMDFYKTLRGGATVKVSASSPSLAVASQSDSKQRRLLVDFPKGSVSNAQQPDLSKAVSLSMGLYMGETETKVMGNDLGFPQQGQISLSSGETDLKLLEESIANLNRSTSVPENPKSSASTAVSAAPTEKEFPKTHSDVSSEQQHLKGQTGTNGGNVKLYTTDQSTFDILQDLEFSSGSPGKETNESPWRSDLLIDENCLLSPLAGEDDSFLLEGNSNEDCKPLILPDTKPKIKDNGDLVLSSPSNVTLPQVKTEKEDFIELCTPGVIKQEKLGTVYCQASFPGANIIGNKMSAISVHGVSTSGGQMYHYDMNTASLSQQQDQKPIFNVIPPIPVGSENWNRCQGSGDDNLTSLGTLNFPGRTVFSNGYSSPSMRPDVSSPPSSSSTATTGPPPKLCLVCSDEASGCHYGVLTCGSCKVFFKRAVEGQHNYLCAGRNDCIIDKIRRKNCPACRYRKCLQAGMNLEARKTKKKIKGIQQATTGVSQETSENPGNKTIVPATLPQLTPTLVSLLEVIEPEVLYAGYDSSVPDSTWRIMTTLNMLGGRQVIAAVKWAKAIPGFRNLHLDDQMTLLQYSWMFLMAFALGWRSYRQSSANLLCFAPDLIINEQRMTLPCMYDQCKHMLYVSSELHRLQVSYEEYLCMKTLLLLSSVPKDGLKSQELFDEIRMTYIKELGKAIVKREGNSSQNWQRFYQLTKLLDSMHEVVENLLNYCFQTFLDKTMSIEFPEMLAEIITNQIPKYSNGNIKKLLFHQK
Chain of Cytochrome P450 2D6 (Homo sapiens) (P10635 whole entry, looked up): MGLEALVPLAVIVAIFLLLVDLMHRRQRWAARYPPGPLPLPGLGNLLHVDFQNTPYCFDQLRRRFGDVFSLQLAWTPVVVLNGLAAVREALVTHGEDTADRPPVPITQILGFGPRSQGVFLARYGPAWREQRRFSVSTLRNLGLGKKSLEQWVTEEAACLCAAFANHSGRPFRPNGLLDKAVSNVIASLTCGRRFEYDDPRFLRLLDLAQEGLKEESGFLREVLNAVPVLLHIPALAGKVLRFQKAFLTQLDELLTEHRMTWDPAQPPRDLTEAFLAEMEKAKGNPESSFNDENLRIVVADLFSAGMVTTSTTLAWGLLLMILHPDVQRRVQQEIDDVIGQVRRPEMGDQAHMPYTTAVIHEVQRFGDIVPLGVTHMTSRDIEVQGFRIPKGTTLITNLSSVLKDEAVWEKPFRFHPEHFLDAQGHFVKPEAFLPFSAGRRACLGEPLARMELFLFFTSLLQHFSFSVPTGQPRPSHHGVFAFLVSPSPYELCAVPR
Chain of DNA dC->dU-editing enzyme APOBEC-3G (Homo sapiens) (Q9HC16 whole entry, looked up): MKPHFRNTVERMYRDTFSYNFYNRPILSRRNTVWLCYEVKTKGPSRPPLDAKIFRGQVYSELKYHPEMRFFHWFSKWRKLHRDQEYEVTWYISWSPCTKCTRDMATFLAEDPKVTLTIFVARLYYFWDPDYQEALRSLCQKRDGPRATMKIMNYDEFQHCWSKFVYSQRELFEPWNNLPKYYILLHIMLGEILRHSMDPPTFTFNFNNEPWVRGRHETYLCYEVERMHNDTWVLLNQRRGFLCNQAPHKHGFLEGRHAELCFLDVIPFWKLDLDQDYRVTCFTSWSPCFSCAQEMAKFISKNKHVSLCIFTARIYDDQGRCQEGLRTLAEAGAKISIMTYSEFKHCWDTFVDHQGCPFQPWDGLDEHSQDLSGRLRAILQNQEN
Chain of Cytochrome P450 1A2 (Homo sapiens) (P05177 whole entry, looked up): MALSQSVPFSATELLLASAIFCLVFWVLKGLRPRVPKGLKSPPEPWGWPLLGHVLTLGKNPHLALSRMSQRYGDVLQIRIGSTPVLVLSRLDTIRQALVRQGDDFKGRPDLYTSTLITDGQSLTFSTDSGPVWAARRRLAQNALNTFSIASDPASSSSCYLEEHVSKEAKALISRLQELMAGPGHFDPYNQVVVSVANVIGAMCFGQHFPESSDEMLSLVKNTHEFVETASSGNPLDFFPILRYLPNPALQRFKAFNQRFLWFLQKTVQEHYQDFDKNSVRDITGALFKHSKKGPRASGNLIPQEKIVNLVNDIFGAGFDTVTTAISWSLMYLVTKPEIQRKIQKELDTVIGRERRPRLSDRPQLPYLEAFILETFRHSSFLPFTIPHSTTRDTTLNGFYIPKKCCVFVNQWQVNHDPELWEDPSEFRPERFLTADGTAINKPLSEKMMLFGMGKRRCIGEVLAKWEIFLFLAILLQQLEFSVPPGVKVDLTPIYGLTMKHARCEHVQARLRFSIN
Chain of Cytochrome P450 3A4 (Homo sapiens) (P08684 whole entry, looked up): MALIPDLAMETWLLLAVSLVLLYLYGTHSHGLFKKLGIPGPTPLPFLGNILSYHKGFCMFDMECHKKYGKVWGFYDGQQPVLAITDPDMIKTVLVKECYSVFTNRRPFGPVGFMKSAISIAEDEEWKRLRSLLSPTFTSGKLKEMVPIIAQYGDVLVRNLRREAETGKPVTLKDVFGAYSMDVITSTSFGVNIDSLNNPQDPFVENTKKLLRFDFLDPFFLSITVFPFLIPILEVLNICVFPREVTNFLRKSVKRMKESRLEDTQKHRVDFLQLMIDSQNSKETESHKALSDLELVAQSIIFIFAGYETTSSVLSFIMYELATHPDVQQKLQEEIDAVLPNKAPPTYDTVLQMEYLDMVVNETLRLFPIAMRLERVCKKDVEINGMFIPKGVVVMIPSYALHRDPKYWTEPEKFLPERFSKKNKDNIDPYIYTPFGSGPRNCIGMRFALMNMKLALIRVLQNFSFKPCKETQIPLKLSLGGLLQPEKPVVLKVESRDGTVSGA
Chain of Pyruvate kinase (Leishmania mexicana) (Q27686 2-499 E452W): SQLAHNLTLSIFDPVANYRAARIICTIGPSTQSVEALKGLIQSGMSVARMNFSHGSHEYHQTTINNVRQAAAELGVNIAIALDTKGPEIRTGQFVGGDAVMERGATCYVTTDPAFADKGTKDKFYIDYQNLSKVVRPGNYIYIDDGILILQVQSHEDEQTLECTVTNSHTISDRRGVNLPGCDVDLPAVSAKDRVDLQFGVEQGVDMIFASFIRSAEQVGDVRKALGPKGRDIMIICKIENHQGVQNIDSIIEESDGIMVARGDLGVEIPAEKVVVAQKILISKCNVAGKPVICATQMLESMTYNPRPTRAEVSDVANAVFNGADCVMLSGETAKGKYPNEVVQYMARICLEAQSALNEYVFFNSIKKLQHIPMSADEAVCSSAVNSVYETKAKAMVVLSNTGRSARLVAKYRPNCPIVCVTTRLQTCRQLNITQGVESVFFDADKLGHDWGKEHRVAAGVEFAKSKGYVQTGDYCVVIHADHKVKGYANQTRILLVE

Take `CN(C(=O)Cc1ccccc1)[C@H](CN1CCCC1)c1ccccc1`: the Potency entry in test [1], in test [5], in [6] and in [7] was “inactive” in each case. Further, the Potency in [2] is > 46 µM (inactive); in [3] it was > 46 µM (inactive); in test [4], 3.16 µM (active).

As for `NC[C@@H](CC(=O)O)c1ccc(Cl)cc1`, the outcome in test [8], in test [10] and in test [11] was inactive. The activity change, negative = inhibition in test [9] (at 17.2 µM (top of the series)) was -1.76% (inactive); in test [9] (at 38 µM (top of the series)) it was -6.39% (inactive). For the same molecule, the Potency was > 20.6 µM (inactive) and > 46 µM (inactive) in [2]; > 20.6 µM (inactive) and > 46 µM (inactive) in test [3]. In addition, the Potency entry in [12], in [4], in test [5], in test [6] and in [7] was “inactive” in each case.

On to `NC(N)=Nc1ccc2[nH]c3c(c2c1)C[C@]1(O)[C@@H]2Cc4ccc(O)c5c4[C@]1(CCN2CC1CC1)[C@@H]3O5`, for which the Potency entry in test [1], in test [12], in [14], in test [5], in [6] and in [7] was “inactive” each time. In addition, the Potency in test [3] was > 46 µM (inactive). Besides, the call in test [11] was inactive. In test [13] (at 57.5 µM (top of the series)), the activity change, negative = inhibition is -1.94% (inactive). Moreover, the max response in [13] (setting [21]) was determined as 2.17%; in test [13] (setting [22]), 1.06%.

For the molecule `c1cncc(C2CCCCN2)c1` (configuration not stated), the Potency result in test [15], in [14], in test [6] and in test [7] was “inactive” in each case. For the same molecule, the activity change, negative = inhibition in [13] (at 57.5 µM (top of the series)) is 4.14% (inactive). The max response in test [13] (setting [21]) amounted to 15%; in test [13] (setting [22]) it was 20.8%.

`c1ccc2c(c1)OC[C@@H](C1=NCCN1)O2`: the Potency result in test [1], in test [12], in test [14], in test [5], in [6] and in test [7] was “inactive” each time. Moreover, the activity change, negative = inhibition is -9.57% (inactive) in [9] (at 17.2 µM (top of the series)), -27.1% (inactive) in [9] (at 38 µM (top of the series)) and 1.16% (inactive) in test [13] (at 25.7 µM (top of the series)). The molecule was classed as inactive in test [10], in test [11], in test [16], in [17], in test [18] and in test [19]. Further, the Potency in test [3] was > 46 µM (inactive) and > 20.6 µM (inactive); in test [4], 0.631 µM (active). The max response in test [13] (setting [21]) is -0.675%; in test [13] (setting [22]), -5.05%.

Take `CNCCc1cnc[nH]1`: the Potency in test [2] and in test [3] was > 46 µM (inactive) each time. Besides, the activity change, negative = inhibition in test [13] (at 57.5 µM (top of the series)) is 4.08% (inactive). Further, the max response in test [13] (setting [21]) is -7.35%; in test [13] (setting [22]) it was -3.08%. The Potency entry in [14], in [5], in [6] and in test [7] was “inactive” in each case.

Regarding `C=C(C)CN1CC[C@@]23c4c5ccc(O)c4O[C@H]2c2[nH]c4ccccc4c2C[C@]3(O)[C@@H]1C5`, the Potency in test [2] and in test [3] was > 46 µM (inactive) each time. Also, the Potency result in [12], in test [20], in [5], in test [6] and in test [7] was “inactive” each time.

As to `CC(C)[C@@H]1CN[C@H](C(=O)O)[C@@H]1CC(=O)O`, the Potency in test [2] and in test [3] was > 46 µM (inactive) each time. For the same molecule, the call in test [11] was inactive. The activity change, negative = inhibition in [13] (at 57.5 µM (top of the series)) was 5.36% (inactive). Also, the results for the max response in test [13] (setting [21]) and in test [13] (setting [22]) were 14.8% and 17.2%, respectively. The Potency entry in test [5], in test [6] and in test [7] was “inactive” throughout.

Turning to `CN1C[C@H](CNC(=O)OCc2ccccc2)C[C@H]2c3cccc4c3c(cn4C)C[C@@H]21`, the activity change, negative = inhibition was -3.47% (inactive) in test [9] (at 17.2 µM (top of the series)) and -3.64% (inactive) in test [13] (at 25.7 µM (top of the series)). Moreover, the call in test [10] and in test [11] was inactive. Besides, the Potency in [3] is > 20.6 µM (inactive) and > 46 µM (inactive). Further, the Potency result in [12], in test [5], in test [6] and in test [7] was “inactive” each time. For the same molecule, the max response in test [13] (setting [21]) was -21.4%; in [13] (setting [22]), -20.5%.
